# Results: paper PMC7862700, “An all-to-all approach to the identification of sequence-specific readers for epigenetic DNA modifications on cytosine”
# How the values were obtained:
# Experiment in all cases: DAPPL (digital affinity profiling via proximity ligation, sequencing); 10 mM Tris-HCl pH 7.5, 50 mM NaCl, 1 mM DTT, 4% glycerol, room temperature, 30 min; GST-TFs on glutathione beads, 16-mer random dsDNA library, 0.1% formaldehyde crosslink after washing; high values mean tight binding
# FEV = target: T1, FEV (Homo sapiens, UniProt Q99581 1-238); conditions: protein: recombinant; tags: N-terminal GST; dsDNA, one strand shown
# T1 sequence: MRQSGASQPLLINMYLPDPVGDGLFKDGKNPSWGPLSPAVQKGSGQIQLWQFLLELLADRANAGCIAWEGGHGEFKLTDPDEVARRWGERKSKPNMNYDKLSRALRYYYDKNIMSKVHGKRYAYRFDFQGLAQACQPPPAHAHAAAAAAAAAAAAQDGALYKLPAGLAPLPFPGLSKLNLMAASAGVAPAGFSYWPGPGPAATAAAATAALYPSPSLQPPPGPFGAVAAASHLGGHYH
# How it was run: (§1)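 Pools of DNA-barcoded human transcription factors, expressed in yeast as GST fusions on glutathione beads and combined with a tag-only sample, were incubated with 200 nmole of a 16-mer random double-stranded DNA library. Incubation took 30 min at room temperature in Tris/NaCl/DTT/glycerol buffer and was followed by washing, 0.1% formaldehyde crosslinking, proximity ligation (BsaI/T4 ligase, 1 h, 37 °C), PCR amplification and sequencing on an Illumina NextSeq500. Binding signal is the ratio of a hexamer's read frequency for a factor to its frequency for the tag-only sample.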
# ETV5 = ETV5 (Homo sapiens, UniProt P41161 1-510); conditions: protein: recombinant; tags: N-terminal GST; dsDNA, one strand shown
# How it was run: as §1
# HSF1 = HSF1 (Homo sapiens, UniProt Q00613 1-529); conditions: protein: recombinant; tags: N-terminal GST; chain copies: 3; dsDNA, one strand shown
# How it was run: as §1
# SPIC = target: T2, SPIC (Homo sapiens, UniProt Q8N5J4 1-248); conditions: protein: recombinant; tags: N-terminal GST; dsDNA, one strand shown
# T2 sequence: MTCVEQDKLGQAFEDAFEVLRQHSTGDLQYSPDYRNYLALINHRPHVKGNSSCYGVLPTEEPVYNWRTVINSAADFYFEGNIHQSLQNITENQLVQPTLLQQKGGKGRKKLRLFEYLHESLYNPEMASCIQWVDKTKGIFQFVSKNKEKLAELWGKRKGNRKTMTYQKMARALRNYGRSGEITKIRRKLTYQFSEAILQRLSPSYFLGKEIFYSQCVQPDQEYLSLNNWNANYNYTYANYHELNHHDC
# How it was run: as §1
# ELF4 = ELF4 (Homo sapiens, UniProt Q99607 1-663); conditions: protein: recombinant; tags: N-terminal GST; dsDNA, one strand shown
# How it was run: as §1
# ELK4 = target: T3, ELK4 (Homo sapiens, UniProt P28324-2 1-405); conditions: protein: recombinant; tags: N-terminal GST; dsDNA, one strand shown
# T3 sequence: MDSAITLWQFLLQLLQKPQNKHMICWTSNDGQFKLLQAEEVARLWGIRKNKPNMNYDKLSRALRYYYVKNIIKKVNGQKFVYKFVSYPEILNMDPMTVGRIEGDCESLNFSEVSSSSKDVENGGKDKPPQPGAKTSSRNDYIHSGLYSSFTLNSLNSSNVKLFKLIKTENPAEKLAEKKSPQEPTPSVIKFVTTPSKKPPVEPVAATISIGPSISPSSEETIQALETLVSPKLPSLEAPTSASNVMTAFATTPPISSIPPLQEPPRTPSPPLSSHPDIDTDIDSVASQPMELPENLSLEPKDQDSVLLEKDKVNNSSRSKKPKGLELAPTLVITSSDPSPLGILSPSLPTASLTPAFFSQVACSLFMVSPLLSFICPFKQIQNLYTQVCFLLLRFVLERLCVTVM
# How it was run: as §1
# ETV2 = target: T4, ETV2 (Homo sapiens, UniProt O00321 1-342); conditions: protein: recombinant; tags: N-terminal GST; dsDNA, one strand shown
# T4 sequence: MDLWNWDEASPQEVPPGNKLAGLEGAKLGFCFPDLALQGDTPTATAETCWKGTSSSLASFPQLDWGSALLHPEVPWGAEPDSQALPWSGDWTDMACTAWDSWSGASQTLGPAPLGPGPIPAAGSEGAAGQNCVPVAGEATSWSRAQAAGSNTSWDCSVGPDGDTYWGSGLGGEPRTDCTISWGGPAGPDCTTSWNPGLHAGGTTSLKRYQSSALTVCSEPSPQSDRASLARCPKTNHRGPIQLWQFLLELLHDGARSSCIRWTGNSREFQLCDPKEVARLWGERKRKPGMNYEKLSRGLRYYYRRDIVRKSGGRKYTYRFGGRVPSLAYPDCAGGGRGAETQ
# How it was run: as §1
# ELF3 = target: T5, ELF3 (Homo sapiens, UniProt P78545 1-371); conditions: protein: recombinant; tags: N-terminal GST; dsDNA, one strand shown
# T5 sequence: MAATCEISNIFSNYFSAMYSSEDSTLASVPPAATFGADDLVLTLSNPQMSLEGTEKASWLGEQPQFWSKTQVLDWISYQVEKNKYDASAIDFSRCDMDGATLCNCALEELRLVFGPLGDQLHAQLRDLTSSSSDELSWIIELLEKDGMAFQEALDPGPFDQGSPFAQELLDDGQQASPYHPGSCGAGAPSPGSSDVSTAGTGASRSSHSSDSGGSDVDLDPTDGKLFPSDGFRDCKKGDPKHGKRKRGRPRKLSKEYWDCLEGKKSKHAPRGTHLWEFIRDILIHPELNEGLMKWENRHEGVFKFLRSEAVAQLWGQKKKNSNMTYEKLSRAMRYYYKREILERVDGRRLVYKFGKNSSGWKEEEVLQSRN
# How it was run: as §1
# CRX = CRX (Homo sapiens, UniProt O43186 1-299); conditions: protein: recombinant; tags: N-terminal GST; dsDNA, one strand shown
# How it was run: as §1
# ETV1 = ETV1 (Homo sapiens, UniProt P50549 1-477); conditions: protein: recombinant; tags: N-terminal GST; dsDNA, one strand shown
# How it was run: as §1
# Sequence of ETV1 (P50549 whole entry): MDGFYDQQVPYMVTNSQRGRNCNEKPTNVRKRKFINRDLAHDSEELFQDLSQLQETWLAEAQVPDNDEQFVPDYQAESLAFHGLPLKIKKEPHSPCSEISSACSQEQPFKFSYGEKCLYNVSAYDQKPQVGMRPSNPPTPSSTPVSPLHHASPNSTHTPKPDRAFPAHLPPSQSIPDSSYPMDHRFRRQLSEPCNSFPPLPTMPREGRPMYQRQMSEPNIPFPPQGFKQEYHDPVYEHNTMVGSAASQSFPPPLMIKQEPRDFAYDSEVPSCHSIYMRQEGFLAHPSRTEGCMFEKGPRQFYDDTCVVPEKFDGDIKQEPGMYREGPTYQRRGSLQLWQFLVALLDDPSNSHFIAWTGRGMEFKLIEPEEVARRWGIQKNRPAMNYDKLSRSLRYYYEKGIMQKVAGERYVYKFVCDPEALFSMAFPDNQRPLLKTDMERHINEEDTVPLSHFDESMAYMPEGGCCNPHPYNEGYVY
# Sequence of ETV5 (P41161 whole entry): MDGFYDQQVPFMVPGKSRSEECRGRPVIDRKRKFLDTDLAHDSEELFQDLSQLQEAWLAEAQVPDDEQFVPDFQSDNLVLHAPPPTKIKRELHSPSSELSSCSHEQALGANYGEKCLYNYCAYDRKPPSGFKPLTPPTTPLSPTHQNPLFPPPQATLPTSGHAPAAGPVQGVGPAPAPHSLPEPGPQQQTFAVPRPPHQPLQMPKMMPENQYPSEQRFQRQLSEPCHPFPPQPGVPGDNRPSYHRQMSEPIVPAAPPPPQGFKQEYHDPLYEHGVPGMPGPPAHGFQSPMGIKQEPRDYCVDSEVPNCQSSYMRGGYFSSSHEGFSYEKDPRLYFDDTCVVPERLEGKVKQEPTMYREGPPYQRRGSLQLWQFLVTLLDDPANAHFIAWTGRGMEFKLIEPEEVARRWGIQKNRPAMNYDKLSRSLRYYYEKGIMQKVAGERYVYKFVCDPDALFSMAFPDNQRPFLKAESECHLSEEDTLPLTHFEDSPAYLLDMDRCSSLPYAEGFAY
# Sequence of HSF1 (Q00613 whole entry): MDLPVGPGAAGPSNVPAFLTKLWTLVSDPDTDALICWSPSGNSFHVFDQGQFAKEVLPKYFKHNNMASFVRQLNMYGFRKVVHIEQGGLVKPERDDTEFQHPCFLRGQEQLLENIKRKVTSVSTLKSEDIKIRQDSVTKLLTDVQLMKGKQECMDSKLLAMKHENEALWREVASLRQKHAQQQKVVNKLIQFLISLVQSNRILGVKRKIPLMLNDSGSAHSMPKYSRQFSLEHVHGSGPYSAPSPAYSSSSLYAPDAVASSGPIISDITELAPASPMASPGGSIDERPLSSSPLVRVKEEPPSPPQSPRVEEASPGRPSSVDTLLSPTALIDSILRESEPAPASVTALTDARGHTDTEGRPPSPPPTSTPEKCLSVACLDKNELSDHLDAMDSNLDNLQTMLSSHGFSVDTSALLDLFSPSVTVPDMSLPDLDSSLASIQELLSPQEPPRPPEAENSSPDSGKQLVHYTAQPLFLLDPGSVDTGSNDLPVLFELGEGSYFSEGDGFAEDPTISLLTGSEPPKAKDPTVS
# Sequence of CRX (O43186 whole entry): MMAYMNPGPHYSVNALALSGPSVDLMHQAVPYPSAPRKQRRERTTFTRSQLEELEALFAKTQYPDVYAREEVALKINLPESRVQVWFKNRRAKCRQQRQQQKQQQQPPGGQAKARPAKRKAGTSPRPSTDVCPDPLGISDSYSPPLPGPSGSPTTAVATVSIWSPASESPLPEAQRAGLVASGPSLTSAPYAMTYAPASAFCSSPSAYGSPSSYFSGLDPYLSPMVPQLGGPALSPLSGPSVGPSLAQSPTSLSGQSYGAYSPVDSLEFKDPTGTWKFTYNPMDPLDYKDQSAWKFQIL
# Sequence of ELF4 (Q99607 whole entry): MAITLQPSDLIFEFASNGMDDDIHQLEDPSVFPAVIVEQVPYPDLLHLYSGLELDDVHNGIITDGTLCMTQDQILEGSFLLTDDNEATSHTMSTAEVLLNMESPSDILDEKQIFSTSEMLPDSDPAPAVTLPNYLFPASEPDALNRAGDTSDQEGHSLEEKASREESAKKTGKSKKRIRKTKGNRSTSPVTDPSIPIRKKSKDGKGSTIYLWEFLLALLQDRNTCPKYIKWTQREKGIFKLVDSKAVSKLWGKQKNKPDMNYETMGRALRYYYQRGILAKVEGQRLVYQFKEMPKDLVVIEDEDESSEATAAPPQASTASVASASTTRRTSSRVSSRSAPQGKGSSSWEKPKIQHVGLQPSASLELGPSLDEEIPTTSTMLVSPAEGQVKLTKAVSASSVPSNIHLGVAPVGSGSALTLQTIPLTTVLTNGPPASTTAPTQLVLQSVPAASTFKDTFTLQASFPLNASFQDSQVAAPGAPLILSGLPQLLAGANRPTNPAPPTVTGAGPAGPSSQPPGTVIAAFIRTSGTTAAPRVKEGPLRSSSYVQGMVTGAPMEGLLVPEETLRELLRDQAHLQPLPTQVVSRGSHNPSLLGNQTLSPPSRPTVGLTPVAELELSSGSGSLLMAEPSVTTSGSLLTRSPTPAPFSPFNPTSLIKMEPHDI
Sequence,binding signal (FEV),binding signal (ETV5),binding signal (HSF1),binding signal (SPIC),binding signal (ELF4),binding signal (ELK4),binding signal (ETV2),binding signal (ELF3),binding signal (CRX),binding signal (ETV1)
CTATAA,"1.16 fold enrichment (6-mer frequency, TF over GST control)","1.23 fold enrichment (6-mer frequency, TF over GST control)","1.51 fold enrichment (6-mer frequency, TF over GST control)","1.35 fold enrichment (6-mer frequency, TF over GST control)","1.26 fold enrichment (6-mer frequency, TF over GST control)","1.36 fold enrichment (6-mer frequency, TF over GST control)","1.15 fold enrichment (6-mer frequency, TF over GST control)","1.25 fold enrichment (6-mer frequency, TF over GST control)","1.83 fold enrichment (6-mer frequency, TF over GST control)","1.2 fold enrichment (6-mer frequency, TF over GST control)"
CACTCT,"1.24 fold enrichment (6-mer frequency, TF over GST control)","1.29 fold enrichment (6-mer frequency, TF over GST control)","1.24 fold enrichment (6-mer frequency, TF over GST control)","1.22 fold enrichment (6-mer frequency, TF over GST control)","1.22 fold enrichment (6-mer frequency, TF over GST control)","1.58 fold enrichment (6-mer frequency, TF over GST control)","1.37 fold enrichment (6-mer frequency, TF over GST control)","1.4 fold enrichment (6-mer frequency, TF over GST control)","1.08 fold enrichment (6-mer frequency, TF over GST control)","1.33 fold enrichment (6-mer frequency, TF over GST control)"
TCTACG,"1.52 fold enrichment (6-mer frequency, TF over GST control)","1.3 fold enrichment (6-mer frequency, TF over GST control)","1.49 fold enrichment (6-mer frequency, TF over GST control)","1.3 fold enrichment (6-mer frequency, TF over GST control)","1.37 fold enrichment (6-mer frequency, TF over GST control)","1.36 fold enrichment (6-mer frequency, TF over GST control)","1.38 fold enrichment (6-mer frequency, TF over GST control)","1.5 fold enrichment (6-mer frequency, TF over GST control)","1.44 fold enrichment (6-mer frequency, TF over GST control)","1.44 fold enrichment (6-mer frequency, TF over GST control)"
TCCCTT,"1.51 fold enrichment (6-mer frequency, TF over GST control)","1.5 fold enrichment (6-mer frequency, TF over GST control)","1.51 fold enrichment (6-mer frequency, TF over GST control)","1.66 fold enrichment (6-mer frequency, TF over GST control)","1.68 fold enrichment (6-mer frequency, TF over GST control)","1.41 fold enrichment (6-mer frequency, TF over GST control)","1.32 fold enrichment (6-mer frequency, TF over GST control)","1.5 fold enrichment (6-mer frequency, TF over GST control)","1.69 fold enrichment (6-mer frequency, TF over GST control)","1.49 fold enrichment (6-mer frequency, TF over GST control)"
CGAATT,"1.14 fold enrichment (6-mer frequency, TF over GST control)","1.21 fold enrichment (6-mer frequency, TF over GST control)","1.79 fold enrichment (6-mer frequency, TF over GST control)","1.25 fold enrichment (6-mer frequency, TF over GST control)","1.17 fold enrichment (6-mer frequency, TF over GST control)","1.36 fold enrichment (6-mer frequency, TF over GST control)","1.02 fold enrichment (6-mer frequency, TF over GST control)","1.18 fold enrichment (6-mer frequency, TF over GST control)","1.63 fold enrichment (6-mer frequency, TF over GST control)","1.15 fold enrichment (6-mer frequency, TF over GST control)"
CTTGCA,"1.3 fold enrichment (6-mer frequency, TF over GST control)","1.31 fold enrichment (6-mer frequency, TF over GST control)","1.12 fold enrichment (6-mer frequency, TF over GST control)","1.28 fold enrichment (6-mer frequency, TF over GST control)","1.41 fold enrichment (6-mer frequency, TF over GST control)","1.4 fold enrichment (6-mer frequency, TF over GST control)","1.45 fold enrichment (6-mer frequency, TF over GST control)","1.3 fold enrichment (6-mer frequency, TF over GST control)","1.15 fold enrichment (6-mer frequency, TF over GST control)","1.41 fold enrichment (6-mer frequency, TF over GST control)"
CGCTCT,"1.27 fold enrichment (6-mer frequency, TF over GST control)","1.34 fold enrichment (6-mer frequency, TF over GST control)","1.17 fold enrichment (6-mer frequency, TF over GST control)","1.31 fold enrichment (6-mer frequency, TF over GST control)","1.39 fold enrichment (6-mer frequency, TF over GST control)","1.07 fold enrichment (6-mer frequency, TF over GST control)","1.12 fold enrichment (6-mer frequency, TF over GST control)","1.24 fold enrichment (6-mer frequency, TF over GST control)","1.05 fold enrichment (6-mer frequency, TF over GST control)","1.25 fold enrichment (6-mer frequency, TF over GST control)"
